# Experimental data: PubChem BioAssay (EPA / NIEHS)
# Active and inactive are the calls of the source. How the source made its calls: active means hit-call score of the fitted dose curve at least 0.9, where 1 is the maximum; inactive means score below 0.9.
# Read-out: not listed separately
# Assay: BSK_BE3C_SRB: Viability Assessment in the BioMAP Diversity Plus: BE3C Assay (AID 2283028);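 further: measured 24 h after chemical dosing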;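 on AC50: fitted both ways so AC50 may mark signal gain or loss versus DMSO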
# Conditions: primary human bronchial epithelial cells
# Method in brief: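 SRB total-protein staining (0.1%, after TCA fixation) of chemically dosed human bronchial epithelial primary cells at 24 h; DMSO serves as the negative control for bidirectional curve fitting.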
Compound,AC50,outcome
CCN(CC)C(=O)c1cc(S(=O)(=O)Cc2ccccc2)c(N2CCC(c3ccccc3)CC2)cc1N(CC)CCN(C)C,11 µM (active),
CC1=CC(=O)/C(=C(/C)O)C(=O)O1,,inactive
CCCCCCCCOc1ccc(C(=O)c2ccccc2)c(O)c1,,inactive
CN1C(=O)N(c2ccccc2Br)Cc2cnc(Nc3ccc4c(c3)OCC(CO)O4)nc21 (stereo not given),28.1 µM (active),
COCC(C)OCC(C)OCC(C)O (stereo not given),,inactive
CCCOC(=O)c1cc(O)c(O)c(O)c1,,inactive
COc1cccc([C@H](O)C2CCN(CCc3ccc(F)cc3)CC2)c1OC,,inactive
CC1(C)NC(=O)N(c2ccc([N+](=O)[O-])c(C(F)(F)F)c2)C1=O,,inactive
c1ccc(C[n+]2cccc3ccccc32)cc1,,inactive
Cc1oc2c(NC(=O)c3c(Cl)cccc3Cl)cccc2c1C(C)(C)O,,inactive

# Read-out: Thrombomodulin, THBD (gene 7056)
# Assay: BSK_3C_Thrombomodulin: BioMAP Diversity Plus: 3C Assay for Thrombomodulin Biomarker Activity (AID 2283029)
# Conditions: primary human endothelial cells (HUVEC); actives raise or lower the signal
# Method in brief: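 Human umbilical vein endothelial cells were exposed to chemicals for 24 h; cell-surface thrombomodulin quantified by ELISA, with bidirectional fitting against DMSO baseline.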
Compound,AC50,outcome
NC(=O)c1nc(-c2cccc(-c3cc(F)ccc3OCC(F)(F)C(F)(F)F)c2)n[nH]1,11.7 µM (active),
CCCCCCCCCCCC[N+](C)(C)C,5.28 µM (active),
O=C=NCCCCCCN=C=O,,inactive
CN(C)C(=O)C1(N2CCCCC2)CCN(CC[C@@]2(c3ccc(Cl)c(Cl)c3)CN(C(=O)c3ccccc3)CCO2)CC1,,inactive
CCCCOC(=O)CC(CC(=O)OCCCC)(OC(C)=O)C(=O)OCCCC,,inactive
Oc1ccc2ccccc2c1,,inactive
CC(C)(C)c1csc(-c2cc3cc(OCc4ccccc4CC(=O)O)ccc3o2)n1,,inactive
CN(C)c1ccc(C(=C2C=CC(=[N+](C)C)C=C2)c2ccc(N(C)C)cc2)cc1,3.97 µM (active),
O=c1ccc2ccccc2o1,,inactive
c1ccc2n[nH]nc2c1,,inactive
CC(C)(c1cc(Br)c(O)c(Br)c1)c1cc(Br)c(O)c(Br)c1,8.15 µM (active),
CCN(Cc1cccc(S(=O)(=O)O)c1)c1ccc(C(=C2C=CC(=[N+](CC)Cc3cccc(S(=O)(=O)O)c3)C=C2)c2ccccc2S(=O)(=O)[O-])cc1,,inactive
CCN(Cc1cccnc1)C(=O)c1cccc(Cl)c1[C@]1(C)C(=O)N(Cc2ccc(OC)cc2OC)c2ccc(Cl)cc21,,inactive
Cc1ccc2oc(CN(Cc3ccccc3)C(=O)Nc3c(F)cc(F)cc3F)c(-c3ccc(Cl)cc3)c2c1,,inactive
Cc1c2ccccc2c(C)c2c1ccc1ccccc12,,inactive
CC1=CC(=O)/C(=C(/C)O)C(=O)O1,,inactive
c1ccc(C[n+]2cccc3ccccc32)cc1,,inactive

# Read-out: Urokinase-type plasminogen activator receptor (uPAR), PLAUR (gene 5329)
# Assay: BSK_4H_uPAR: BioMAP Diversity Plus: 4H Assay for Urokinase-type plasminogen activator receptor (uPAR) Biomarker Activity (AID 2283030)
# Conditions: primary human endothelial cells (HUVEC); actives raise or lower the signal
# Method in brief: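 Endpoint derived via bidirectional curve fitting against DMSO baseline; readout was ELISA detection of uPAR on umbilical vein endothelial cells at 24 h post-treatment, with SRB-stained parallel cultures assessing cytotoxicity.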
Compound,AC50,outcome
NC(=O)c1nc(-c2cccc(-c3cc(F)ccc3OCC(F)(F)C(F)(F)F)c2)n[nH]1,22.6 µM (active),
O=C(Nc1ccc(Cl)cc1)Nc1ccc(Cl)c(Cl)c1,1.92 µM (active),
CCCCCCCCCCCC[N+](C)(C)C,29.8 µM (active),
CC[C@H](NC(=O)c1cc(F)ccc1NS(=O)(=O)c1cccc2cccnc12)c1ccccc1,,inactive
O=C=NCCCCCCN=C=O,,inactive
CN(C)C(=O)C1(N2CCCCC2)CCN(CC[C@@]2(c3ccc(Cl)c(Cl)c3)CN(C(=O)c3ccccc3)CCO2)CC1,12.3 µM (active),
CCCCOC(=O)CC(CC(=O)OCCCC)(OC(C)=O)C(=O)OCCCC,,inactive
Clc1ccccc1C(c1ccccc1)(c1ccccc1)n1ccnc1,18.3 µM (active),
Cc1occc1C(=O)Nc1ccc(C(=O)N2CCC(F)(F)/C(=C\C(=O)N3CCC(N4CCCCC4)CC3)c3ccccc32)cc1,,inactive
Cc1cn([C@H]2C[C@H](N=[N+]=[N-])[C@@H](CO)O2)c(=O)[nH]c1=O,,inactive
Oc1ccc2ccccc2c1,,inactive
COc1ccc2cc(S(=O)(=O)N[C@H](CC(=O)N[C@H](Cc3ccc(CN4[C@H](C)CCC[C@@H]4C)cc3)C(=O)N(C)C(C)C)c3ccc4c(c3)OCO4)ccc2c1,19.1 µM (active),
CCCCCCCCCC(=O)O,,inactive
CC(C)(C)c1csc(-c2cc3cc(OCc4ccccc4CC(=O)O)ccc3o2)n1,21 µM (active),
CC(C)(C)c1cc(/C=C2\SC(N)=NC2=O)cc(C(C)(C)C)c1O,36.7 µM (active),
CCOC(=O)O[C@H](C)OC(=O)c1ccc2c(c1)cc(C(=O)NC1CCN(C(C)C)CC1)n2Cc1cc(-c2ccc(Cl)s2)on1,7.66 µM (active),
CN(C)c1ccc(C(=C2C=CC(=[N+](C)C)C=C2)c2ccc(N(C)C)cc2)cc1,1.42 µM (active),
O=c1ccc2ccccc2o1,,inactive
c1ccc2n[nH]nc2c1,,inactive

Compound,AC50,outcome
CCCCCCCCOC(=O)c1cc(O)c(O)c(O)c1,37.7 µM (active),
CC(C)(c1cc(Br)c(O)c(Br)c1)c1cc(Br)c(O)c(Br)c1,28.9 µM (active),
CCN(Cc1cccc(S(=O)(=O)O)c1)c1ccc(C(=C2C=CC(=[N+](CC)Cc3cccc(S(=O)(=O)O)c3)C=C2)c2ccccc2S(=O)(=O)[O-])cc1,,inactive
CC[C@@H]1C[C@H](N(Cc2cc(C(F)(F)F)cc(C(F)(F)F)c2)C(C)=O)c2cc(C(F)(F)F)ccc2N1C(=O)OC(C)C,,inactive
CCN(Cc1cccnc1)C(=O)c1cccc(Cl)c1[C@]1(C)C(=O)N(Cc2ccc(OC)cc2OC)c2ccc(Cl)cc21,5.48 µM (active),
Cc1ccc2oc(CN(Cc3ccccc3)C(=O)Nc3c(F)cc(F)cc3F)c(-c3ccc(Cl)cc3)c2c1,,inactive
C[C@]12CC[C@@H]3c4ccc(O)cc4CC[C@H]3[C@@H]1CCC2=O,,inactive
Cc1cc(F)ccc1-c1cc(N2CC[C@@H](O)[C@H]2CO)ncc1N(C)C(=O)C(C)(C)c1cc(C(F)(F)F)cc(C(F)(F)F)c1,10.2 µM (active),
Cc1c2ccccc2c(C)c2c1ccc1ccccc12,14 µM (active),
CCN(CC)C(=O)c1cc(S(=O)(=O)Cc2ccccc2)c(N2CCC(c3ccccc3)CC2)cc1N(CC)CCN(C)C,19.8 µM (active),
CC1=CC(=O)/C(=C(/C)O)C(=O)O1,,inactive
CCCCCCCCOc1ccc(C(=O)c2ccccc2)c(O)c1,,inactive
CN1C(=O)N(c2ccccc2Br)Cc2cnc(Nc3ccc4c(c3)OCC(CO)O4)nc21 (stereo not given),3.51 µM (active),
COCC(C)OCC(C)OCC(C)O (stereo not given),,inactive
CCCOC(=O)c1cc(O)c(O)c(O)c1,,inactive
COc1cccc([C@H](O)C2CCN(CCc3ccc(F)cc3)CC2)c1OC,0.228 µM (active),
CC1(C)NC(=O)N(c2ccc([N+](=O)[O-])c(C(F)(F)F)c2)C1=O,,inactive
c1ccc(C[n+]2cccc3ccccc32)cc1,,inactive
Cc1oc2c(NC(=O)c3c(Cl)cccc3Cl)cccc2c1C(C)(C)O,,inactive
